{
  "source": "the supplement of paper PMC7156485",
  "note": "± gives the standard deviation of the averaged measurements.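 Note: TDF denotes transformed human dermal fibroblasts of mesenchymal origin.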",
  "data": [
    {"test_system": "TDF", "assay": "cell number relative to DMSO (% of DMSO); higher = more cells (less growth inhibition / toxicity)", "conditions": "concentration: 10 µM; 24 h", "method_in_brief": "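HCC1569 and TDF cells (800 per well, 384-well plates, RPMI with 10% FBS) were treated with compounds at 10 µM for 24 h at 37 °C, in triplicate. Cells were fixed in 3.7% formaldehyde and stained with a rabbit anti-H1.0 antibody, an AlexaFluor 647 secondary and DAPI; six fields per well were imaged at ×10. H1.0 nuclear intensity or cell number is expressed as percent of the plate DMSO control, taking the median of replicates. HCC1569 values were smoothed for positional effects.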", "values": [
      {"smiles": "CCCCCCCCCCCCCCCC(=O)OC1C(SC)OC(C(NC(=O)C2CC(CCC)CN2C)C(C)Cl)C(O)C1O.Cl", "note": "(configuration not stated) [Clindamycin palmitate.HCl]", "cell number": 101},
      {"smiles": "CCC=CCC=CCC=CCC=CCC=CCCCC(=O)O", "note": "[Eicosapentaenoic acid]", "cell number": "103.8 ± 0.71"},
      {"smiles": "CC(C)[N+]1(C)C2CCC1CC(OC(=O)C(CO)c1ccccc1)C2.[Br-]", "note": "(configuration not stated) [Ipratropium.Br]", "cell number": 98},
      {"smiles": "CC(C=CC1=C(C)CCCC1(C)C)=CC=CC(C)=CC(=O)O", "note": "[13-cis Retinoic acid]", "cell number": "104 ± 2.9"},
      {"smiles": "O=C(Oc1cc(S(=O)(=O)c2ccccc2)ccc1[N+](=O)[O-])c1ccc(Cl)cc1", "note": "[2-nitro-5-(phenylsulfonyl)phenyl 4-chlorobenzoate]", "cell number": 87.8},
      {"smiles": "O=C(NC(Cc1ccccc1)C(=O)CCl)OCc1ccccc1", "note": "[Z-L-Phe chloromethyl ketone]", "cell number": 52.5},
      {"smiles": "O=c1c(-c2ccc(O)cc2)coc2cc(O)ccc12", "note": "[Daidzein]", "cell number": "107 ± 14"},
      {"smiles": "COc1cc2c3cc1Oc1cc(ccc1O)CC1c4c(cc(OC)c(O)c4Oc4ccc(cc4)CC3N(C)CC2)CC[N+]1(C)C.Cl.[Cl-]", "note": "(single isomer, unassigned; (+)) [(+)-Tubocuraraine chloride]", "cell number": 109},
      {"smiles": "Brc1ccc(C2CN3CCSC3=N2)cc1.O=C(O)C(=O)O", "note": "(stereo not drawn) [S(-)-p-Bromotetramisole oxalate]", "cell number": 107},
      {"smiles": "CN(C)CCC=C1c2ccccc2CCc2ccccc21.Cl", "note": "[Amitriptyline.HCl]", "cell number": 89.4},
      {"smiles": "CC(=O)Oc1cc(C(C)C)c(OCCN(C)C)cc1C.Cl", "note": "[Moxisylyte hydrochloride]", "cell number": 104},
      {"smiles": "COc1ccc(C2CC(=O)c3c(O)cc(OC4OC(CO)C(O)C(O)C4OC4OC(C)C(O)C(O)C4O)cc3O2)cc1O", "note": "(configuration not stated) [Neohesperidin]", "cell number": 104},
      {"smiles": "O=c1ccc2cc3ccoc3cc2o1", "note": "[7H-furo[3,2-g]chromen-7-one]", "cell number": 105},
      {"smiles": "CCCCCC(=O)C=CC1C(O)CC(O)C1CC=CCCCC(=O)O", "note": "(configuration not stated) [15-keto-prostaglandin F2a]", "cell number": 108},
      {"smiles": "CC[N+](CC)(CC)CCOc1cccc(OCC[N+](CC)(CC)CC)c1OCC[N+](CC)(CC)CC.[I-].[I-].[I-]", "note": "[Gallamine triethiodide]", "cell number": 99},
      {"smiles": "Cl.Cl.Fc1ccc(C(c2ccc(F)cc2)N2CCN(CC=Cc3ccccc3)CC2)cc1", "note": "[Flunarizine.2HCl]", "cell number": 105},
      {"smiles": "Cl.NCCS", "note": "[Cysteamine hydrochloride]", "cell number": 99.7},
      {"smiles": "COc1cc2nc(N3CCN(C(=O)C4COc5ccccc5O4)CC3)nc(N)c2cc1OC", "note": "(configuration not stated) [Doxazosin]", "cell number": 107},
      {"smiles": "CC1C(NC(=O)C(=NOC(C)(C)C(=O)O)c2csc(N)n2)C(=O)N1S(=O)(=O)O", "note": "(configuration not stated) [Aztreonam]", "cell number": 105},
      {"smiles": "CC(C)=CCCC(C)=CCOc1ccc2ccc(=O)oc2c1", "note": "[Auraptene]", "cell number": 103},
      {"smiles": "CCCCCCCNC1CCCC1CCCCCCC(=O)O", "note": "(racemic)", "cell number": 93.5},
      {"smiles": "N[C@@H](CC(=O)O)C(=O)O", "note": "[L-Aspartic acid]", "cell number": 108},
      {"smiles": "O=c1cc(-c2cccc3c2Sc2ccccc2S3)oc(N2CCOCC2)c1", "cell number": 97.9},
      {"smiles": "COc1cccc(/C=N/CC/N=C/c2cccc(OC)c2[O-])c1[O-].[Cl-].[Mn+2]", "cell number": 98.1},
      {"smiles": "CC1=NN(c2ccccc2)C(=O)C1", "cell number": 111},
      {"smiles": "CC1COC2=C1C(=O)C(=O)c1c2ccc2c1CCCC2(C)C", "note": "(configuration not stated) [Cryptotanshinone]", "cell number": 64.9},
      {"smiles": "O=c1c(-c2ccc(O)cc2)coc2cc(OC3OC(CO)C(O)C(O)C3O)cc(O)c12", "note": "(configuration not stated) [Genistin]", "cell number": 104},
      {"smiles": "CCCCCCCCCCCCCC=CC(O)C(CO)NC(=O)CCCCCCCCCCCCCCC", "note": "(configuration not stated) [C16 Ceramide]", "cell number": 95.3},
      {"smiles": "Cc1ccc(S(=O)(=O)N2c3ccccc3Oc3ccccc32)cc1", "note": "[10-[(4-methylphenyl)sulfonyl]-10H-phenoxazine]", "cell number": 11.3},
      {"smiles": "COc1cc(C(=O)OC2CC(C)=CCCC(C)=CC(O)C2C(C)C)ccc1O", "note": "(configuration not stated) [Tschimganidin]", "cell number": 101},
      {"smiles": "CC(C)c1ccc2c(c1)c(SC(C)(C)C)c(CC(C)(C)C(=O)[O-])n2Cc1ccc(Cl)cc1.[Na+]", "cell number": 108},
      {"smiles": "CCCCCC=CCC=CCC=CCC=CCCCC(=O)OC(CO)COC(=O)CCCCCCCCCCCCCCCCC", "note": "(configuration not stated) [1-Stearoyl-2-arachidonoyl-glycerol]", "cell number": 104}
    ]}
  ]
}
